PubChem BioAssay AID862 (The Scripps Research Institute Molecular Screening Center, 2007)
In all, about 190,000 compounds went through this assay and about 1,700 (0.89%) were called active.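 Rule for the calls: active = inhibition above the mean inhibition across all screened compounds plus 3 SD (cut at about 44% in these data); inactive = the rest.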 Many of the other results were omitted from the sample, so actives are more common in it than they were.

Experiment: blockers of STAT3 transcriptional signaling – U3A cells, luciferase, luminescence, MLSCN library, primary screen (AID 862);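 note: 0% = DMSO only wells and 100% = 100 µM nifuroxazide control wells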
Conditions: IL-6 STAT3-luciferase reporter, at 5.5 µM, hits give high values, host cell line lacks STAT1

Compound	inhibition
CCCN(CC(=O)Nc1ccccc1C)C(=O)c1cc(=O)[nH]c2ccccc12	3.5% (inactive)
Cc1ccc(N/C=C/C(=O)c2ccccc2)cc1C	52.2% (active)
Cc1cccc(OCCNC(=S)NC(=O)c2cccnc2)c1	-5% (inactive)
COc1cccc(C(=O)Nc2ccc(NC(=O)c3ccco3)cn2)c1	12.2% (inactive)
Cc1ccc(S(=O)(=O)Nc2ccc3ncccc3c2)cc1	49.6% (active)
COC(=O)NC1(C(F)(F)F)NC(=O)N(C2CCCCC2)C1=O (stereo unspecified)	7.4% (inactive)
CCOc1ccc(C(CC(=O)O)n2cnnn2)cc1OC (stereo unspecified)	17.4% (inactive)
O=C(COC(=O)c1ccc(O)cc1)Nc1nccs1	-5.6% (inactive)
Cc1ccc2nc(-c3ccc(NC(=O)CN(C)S(=O)(=O)c4ccccc4)cc3)sc2c1	49.8% (active)
CC(C)(C)NCCCOc1ccc(Cl)cc1C(C)(C)C	-0.4% (inactive)
CC1=CC=CN2C1=NC(=O)CC2(C)C(=O)N(CC(=O)NC1CCCC1)c1ccccc1C (stereo unspecified)	4.4% (inactive)
COc1ccc(C(=O)CSc2nnc(-c3ccco3)o2)cc1	2.9% (inactive)
O=C(Nc1nc2ccc([N+](=O)[O-])cc2s1)c1ccc(S(=O)(=O)N2CCCc3ccccc32)cc1	21.1% (inactive)
O=C(Nc1cccc(S(=O)(=O)N2CCCCC2)c1)c1ccc2c(c1)OCO2	11.4% (inactive)
COc1ccc(S(=O)(=O)Nc2cccnc2)c(Cl)c1Cl	5.5% (inactive)
O=c1c2ccccc2nc2n1C1(CCCCC1)Cc1ccccc1-2	-3.8% (inactive)
S=c1[nH]nc(Nc2ccccc2)s1	12% (inactive)
O=C(Nc1ccc2c(c1)OCCO2)c1ccc(Cl)c(S(=O)(=O)N2CCCCC2)c1	25.5% (inactive)
CN1C(=O)/C(=C/c2ccco2)SC1=Nc1cccc(C(=O)O)c1	3.5% (inactive)
Cc1cccc(NC(=O)c2cc([N+](=O)[O-])ccc2N2CCN(C)CC2)c1	6.2% (inactive)
c1ccc2[nH]c(-c3nc4ccccc4[nH]3)nc2c1	44.2% (active)
Cn1cccc1-c1nc2ccccc2n1C	16.4% (inactive)
CCC(=O)/C=C1\Sc2ccccc2N1CC	20.7% (inactive)
CCCCOc1ccc(-c2nnc(-c3ccco3)o2)cc1	51.7% (active)
CCOc1ccc(-c2nnc(-c3ccco3)o2)cc1	77.6% (active)
O=C(N/N=C/c1ccccc1O)/C(=C/c1ccccc1)CCO	3.8% (inactive)

Compound	inhibition
CN(C)C(CNC(=O)c1cccc(C#N)c1)c1ccco1 (stereo unspecified)	5.3% (inactive)
O=C(C/C(=N\NC(=O)c1ccccc1Br)C(F)(F)F)c1cccs1	-8.2% (inactive)
Cc1cc2nc(-c3ccc(NC(=O)c4cccnc4)cc3)oc2cc1C	7.8% (inactive)
Cc1cc(-c2nnc(CCC(=O)NC(c3ccccc3)c3ccccc3)o2)no1	9.8% (inactive)
Cc1ccc(CCCOC(=O)C[N+]2(C)CCCC2)cc1	-9.5% (inactive)
Cc1ccc2cc3cc(C(=O)N4CCCCCC4)oc3nc2c1	48.7% (active)
O=C(O)CCc1nc2cc(Cl)ccc2n(Cc2ccccc2)c1=O	2.8% (inactive)
Cn1c(SCC(=O)N2CCCc3ccccc32)nc2ccccc2c1=O	62.3% (active)
O=C(NCCSCc1ccccc1)c1ccc(Cl)c(S(=O)(=O)N2CCOCC2)c1	21% (inactive)
Cc1cccc(C(=O)N2CCCN(C(=O)c3cccc(C)c3)CC2)c1	3.3% (inactive)
Cc1ccc(OCC(=O)Nc2ccc(S(=O)(=O)Nc3ccccn3)cc2)cc1	4.3% (inactive)
CCSc1nnc(NC(=O)c2ccc(C)cc2)s1	60.6% (active)
Cc1cc(N2CCN(Cc3ccc4c(c3)OCO4)CC2)n2ncnc2n1	-1.7% (inactive)
Cc1ccccc1-n1nc(SCC(=O)O)sc1=S	3.4% (inactive)
CCCOc1ccc(C(=O)NCCc2ccccc2)cc1	50.3% (active)
Cc1c(C(=O)Nc2ccccc2)sc2nc3n(c(=O)c12)CCCCC3	10.4% (inactive)
O=C(c1cn(-c2ccccc2)nc1-c1cc2ccccc2oc1=O)N1CCOCC1	11.6% (inactive)
COCCC(=O)Nc1ccc2c(c1)CN(C(=O)CCOC)CC2	-5.3% (inactive)
CN(C)CCOCCOc1ccc(Cl)c2ccccc12	9.5% (inactive)
Cc1ccc(S(=O)(=O)NCc2csc(C)n2)c(C)c1	-8.4% (inactive)
Cc1csc(=NC(=O)c2ccccc2)n1CCO	0.5% (inactive)
CCC(=O)NC(=Nc1nc2ccccc2s1)NC(=O)CC	12.8% (inactive)
COc1ccccc1NC(=O)c1c(Br)cnn1C	25.4% (inactive)
N=c1n(CCc2ccccc2)c2ccccc2n1Cc1ccccc1F	0.2% (inactive)
CC1CCCCC1NC(=O)CO/N=C/c1ccc(OC(F)F)cc1 (stereo unspecified)	-1.1% (inactive)
CCOC(=O)CNC(=O)CSc1ccc2nnc(-c3cccnc3)n2n1	-10.3% (inactive)

Compound	inhibition
Cc1cccc(-n2c(Cc3cc(=O)[nH]c(=O)[nH]3)nnc2SCC(=O)Nc2cccc(C(F)(F)F)c2)c1	2% (inactive)
N/C(=N\OC(=O)c1ccc2c(c1)OCO2)c1ccc(Br)cc1	9.8% (inactive)
Cc1cc(CNC(=O)c2cccc([N+](=O)[O-])c2)c2ccccc2n1	12.3% (inactive)
COc1cc2c(cc1O)[C@H](Cc1ccc(Oc3cc(C[C@@H]4NCCc5cc(OC)c(O)cc54)ccc3O)cc1)NCC2	-0.3% (inactive)
c1ccc(-c2nc(NCc3ccco3)c3ccccc3n2)cc1	-1% (inactive)
Cc1ccc(N2C(=O)SC(N(CC(=O)O)c3ccc(C)cc3)C2=O)cc1 (stereo unspecified)	0.7% (inactive)
Cc1ccc(-c2cn3cc([N+](=O)[O-])ccc3n2)cc1	86.6% (active)
COc1ccc(-c2noc(-c3cccc(OC)c3OC)n2)cc1OC	9.5% (inactive)
COc1cccc(/C=C/C(=O)Nc2ccc3c(c2)OCCO3)c1	30.9% (inactive)
O=c1c2ccccc2c(-c2ccccc2)nn1-c1ccccn1	4.6% (inactive)
O=c1c2c(nc3n1CCCCC3)sc1c(O)cccc12	64.8% (active)
Nc1ccc(Nc2ccccc2)cc1	18.1% (inactive)
CCOc1cc(/C=C(/C#N)c2ccc(Cl)cc2)cc(Cl)c1OCC(=O)O	63.3% (active)
OCCCC1CCCCN1Cc1nc(Cc2ccccc2Cl)no1 (stereo unspecified)	4.3% (inactive)
Cc1cc(C(=O)COc2ccccc2[N+](=O)[O-])c(C)n1-c1cccc(S(=O)(=O)N2CCOCC2)c1	-4.1% (inactive)
O=C(Nc1ccc2cn[nH]c2c1)c1ccc(S(=O)(=O)N2CCOCC2)cc1	-32.5% (inactive)
Cc1ccsc1C(=O)OCC(=O)c1cc2ccccc2o1	13.5% (inactive)
CC(C)OCCCNc1ncnc2c1[nH]c1ccc(F)cc12	80.4% (active)
CCCCSc1nnc(-c2ccc(C)cc2)o1	28.9% (inactive)
Cc1ccc(-c2nnc(-c3ccc(NC(=O)c4cccs4)cc3)o2)cc1	11.8% (inactive)
COC(=O)c1nc2ccccc2s1	-7.8% (inactive)
O=C(Cc1ccccc1)N1CCN(S(=O)(=O)c2ccc([N+](=O)[O-])cc2)CC1	-1.6% (inactive)
Cc1cc(F)ccc1S(=O)(=O)Nc1ncnc2scc(-c3ccc(F)cc3)c12	-1.8% (inactive)
Cc1ccc2nc(-c3ccncc3)cc(C(=O)Nc3ccc4c(c3)OCCO4)c2c1	26.4% (inactive)
COc1ccc(OCC(=O)Nc2nnc(-c3ccco3)s2)cc1	-12.3% (inactive)
COc1ccc(-c2nc(-c3ccccc3)no2)c(OC)c1	102% (active)

Compound	inhibition
CC(=O)Nc1cccc(C(=O)Nc2nc(C)cs2)c1	10.2% (inactive)
CC(C)CNC(=O)CC(NCC(C)C)C(=O)O (stereo unspecified)	17.2% (inactive)
Cc1[nH]c2ccccc2c1C(=O)COC(=O)c1c(-c2ccccc2)noc1C	-1.9% (inactive)
Cc1ccc(Cl)cc1NC(=O)C1CCN(S(C)(=O)=O)CC1	-0.1% (inactive)
Cc1cccc2c(=O)n3c(nc12)CCCCC3	2.1% (inactive)
CN(C)S(=O)(=O)c1cccc(NC(=S)N/N=C/C(=O)c2ccccc2)c1	8% (inactive)
Cc1nc2cc(NC(=O)NC3CC3)ccc2n1C	7.5% (inactive)
Cc1ccc(Nc2ccccc2N)cc1	69.5% (active)
Cc1csc(SCC(=O)Nc2sccc2C#N)n1	44.3% (active)
CC(=O)NC(=S)NNC(=O)c1ccc(Br)cc1	-0.5% (inactive)
S=c1nc(C23CC4CC(CC(C4)C2)C3)nc2sccn12	10% (inactive)
CCCOC1CCCN(Cc2cn(C)nc2-c2ccccc2F)C1 (stereo unspecified)	3.9% (inactive)
CCN(CC)C(=O)c1ccc(O)c(OC)c1	-3% (inactive)
Cc1ccc(-n2c(SCC(=O)N/N=C/C=C/c3ccccc3[N+](=O)[O-])nc3ccccc3c2=O)cc1	1.3% (inactive)
N#Cc1nc(Cc2ccccc2)oc1NCCc1ccccc1	-13.4% (inactive)
Cc1ccc(C2CCN(C(=S)Nc3cccc(Cl)c3)C2)cc1 (stereo unspecified)	0.7% (inactive)
NC(=O)COC(=O)/C=C/c1ccc2ccccc2n1	-0.2% (inactive)
Cc1nc(CNS(=O)(=O)c2ccc(Oc3ccccc3)cc2)cs1	54% (active)
Cc1ccc(F)cc1NC(=O)Cc1nn(C)c(=O)c2ccccc12	56.3% (active)
C/C(=N\NC(=O)CNC(=O)C(c1ccccc1)c1ccccc1)c1ccc(C)cc1	-6.9% (inactive)
CCC(C)NC(=O)c1c(N)n(/N=C/c2cccs2)c2nc3ccccc3nc12 (stereo unspecified)	81.7% (active)
Oc1ccccc1C=NC1CCCCC1N=Cc1ccccc1O (stereo unspecified)	5.7% (inactive)
O=C(Nc1ccccc1Cc1ccccc1)c1ccc2c(c1)SC1=NS(=O)(=O)CCN12	-8.5% (inactive)
